Experimental data from the supplement of paper PMC3898565.
Where “and” joins values, the source holds several entries; their conditions need not be identical. Identical values can stand only once. ± gives the uncertainty stated by the source.

What follows are molecules tested on U87 (assay: cell viability relative to vehicle control; higher = less growth inhibition (less active)). Conditions: 10 µM; 72 h.
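Also: viable cell number estimated from Alamar Blue fluorescence read at 560/90, part of a single-dose primary screen of an FDA-approved drug library.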

In order of rising cell viability:
1. O=C(NCCN1CCOCC1)c1ccc(Cl)cc1 [4-Chloro-N-(2-morpholin-4-yl-ethyl)-benzamide]  80.9 ± 3.8%
2. O=C1c2c(O)cc(O)cc2O[C@H](c2ccc(O)c(O)c2)[C@H]1O  90.7 ± 4.5%
3. Cc1[nH]cnc1CN1CCc2c(c3ccccc3n2C)C1=O  93.5 ± 2.2%
4. CN1C(=O)CC[C@H]1c1cccnc1 [(-)-Cotinine]  94.6 ± 10%
5. CN(C)CC/C=C1/c2ccccc2COc2ccc(CC(=O)O)cc21  95.88 ± 0.86%
6. COc1cc(/C=C/c2ccc(O)cc2)cc(OC)c1  100.4 ± 0.43%
7. Nc1ncnc2c1ncn2[C@@H]1O[C@H](CO)C[C@@H]1O [3'-deoxydenosine]  100.2 ± 0.64%
8. CNCC[C@H](Oc1cccc2ccccc12)c1cccs1  101 ± 4.5%
9. O=C1[C@H]2CCCC[C@H]2C(=O)N1CCCCN1CCN(c2nsc3ccccc23)CC1  102 ± 2.2%
10. C[C@@H]1C[C@H]2[C@@H]3C[C@H](F)C4=CC(=O)C(Cl)=C[C@]4(C)[C@@]3(F)[C@@H](O)C[C@]2(C)[C@@]1(O)C(=O)CO  102.1 ± 0.4%
11. Nc1nc(O)c2ncn(CCC(CO)CO)c2n1  103 ± 2.2%
12. CSc1nc2cc(Cl)c(Oc3cccc(Cl)c3Cl)cc2[nH]1  103 ± 2.5%
13. CCCc1c(OCCCCc2nnn[nH]2)ccc(C(C)=O)c1O  104 ± 1.5%
14. CCCCc1oc2ccccc2c1C(=O)c1cc(I)c(OCCN(CC)CC)c(I)c1 [Amiodarone]  105 ± 1.1%
15. C#C[C@]1(O)CC[C@H]2[C@@H]3CCC4=CC(=O)CC[C@@H]4[C@H]3CC[C@@]21CC  105.5 ± 0.58%
16. Cc1c(OCC(F)(F)F)ccnc1C[S+]([O-])c1nc2ccccc2[nH]1 (stereo not drawn)  104.7 ± 0.78%
17. Cc1cccc(C)c1NC(=O)C1CCCCN1C (stereo not drawn)  106 ± 0.63%
18. C[C@@H]1C[C@H]2[C@@H]3CCC4=CC(=O)C=C[C@]4(C)[C@@]3(F)[C@@H](O)C[C@]2(C)[C@H]1C(=O)CO  106 ± 0.2%
19. CN1CCN2c3ncccc3Cc3ccccc3C2C1 (stereo not drawn)  108 ± 2.1%
20. CCOc1cc(N)c(Cl)cc1C(=O)NCC1CN(Cc2ccc(F)cc2)CCO1 (stereo not drawn)  108 ± 1.4%
21. C[C@@H]1CN(CCCn2c3ccccc3c3ccccc32)C[C@H](C)N1 [Rimcazole]  109 ± 1.3%
22. COc1ccc(CC2c3cc(OC)c(OC)cc3CC[N+]2(C)CCC(=O)OCCCCCOC(=O)CC[N+]2(C)CCc3cc(OC)c(OC)cc3C2Cc2ccc(OC)c(OC)c2)cc1OC (stereo not drawn)  110 ± 0.2%

`COc1ccc2[nH]c([S+]([O-])Cc3ncc(C)c(OC)c3C)nc2c1` (stereo not drawn) was tested, and the cell viability was 105% and 106%.
